Assay outcomes deposited in PubChem BioAssay by National Center for Advancing Translational Sciences (NCATS).
IP6K1 inh: Primary qHTS assay for small molecule inhibitors of Inositol hexaphosphate kinase 1 (IP6K1) | activity change, % (series mostly up to about 58 µM) | IP6K1 kinase, ADP-Glo luminescence, 2 h; active compounds read low | AID 1645851, 2021 | Inositol hexakisphosphate kinase 1 (Homo sapiens), Q92551 | 140,000 tested, 0.81% active; in the data active = activity change below about -25%
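ADP-Glo luminescence measures ADP made by human IP6K1 during a 2 h RT reaction with ATP/IP6 (mix at 1.3 mM/130 uM); top library doses 57.5 and 19.1 uM final.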
SNCA viab count: GF-AFC viability counterscreen for inhibitors of alpha-synuclein gene (SNCA) expression; HEK-293-SNCA-luc viability, GF-AFC fluorescence, 24 h; Potency, µM (top dose mostly 57.1 µM), inactives show at the top dose activity change, negative = cytotoxicity, actives largely listed as cytotoxic; 150,000 tested, 0.12% active;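 note: potency is the fitted concentration of half-maximal effect; 0% = DMSO-treated cells and -100% = medium-only wells without cells; nearly all actives have a fitted effect of over 30% in size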
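HEK-293-SNCA-luc cells (1500/well) plated 24 h, then exposed 24 h to a dilution series; GF-AFC added 30 min at 37C, fluorescence 405/540 nm; normalised to medium-only and DMSO wells, Hill fit.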
GPT2 inhibitor: Primary qHTS assay for inhibitors of Glutamate pyruvate transaminase 2 (GPT2) | Potency, µM (doses to about 57.7 µM), without a hit: at the highest dose activity change, negative = inhibition, hits mostly inhibitors | 100,000 tested, 0.25% active | Recombinant GPT2, coupled pyruvate oxidase/HRP Amplex Red fluorescence | AID 1671188, 2021; note: potency is the fitted concentration of half-maximal effect; nearly all actives have a fitted effect of over 60% in size
Target sequence (Q8TD30 whole entry, looked up): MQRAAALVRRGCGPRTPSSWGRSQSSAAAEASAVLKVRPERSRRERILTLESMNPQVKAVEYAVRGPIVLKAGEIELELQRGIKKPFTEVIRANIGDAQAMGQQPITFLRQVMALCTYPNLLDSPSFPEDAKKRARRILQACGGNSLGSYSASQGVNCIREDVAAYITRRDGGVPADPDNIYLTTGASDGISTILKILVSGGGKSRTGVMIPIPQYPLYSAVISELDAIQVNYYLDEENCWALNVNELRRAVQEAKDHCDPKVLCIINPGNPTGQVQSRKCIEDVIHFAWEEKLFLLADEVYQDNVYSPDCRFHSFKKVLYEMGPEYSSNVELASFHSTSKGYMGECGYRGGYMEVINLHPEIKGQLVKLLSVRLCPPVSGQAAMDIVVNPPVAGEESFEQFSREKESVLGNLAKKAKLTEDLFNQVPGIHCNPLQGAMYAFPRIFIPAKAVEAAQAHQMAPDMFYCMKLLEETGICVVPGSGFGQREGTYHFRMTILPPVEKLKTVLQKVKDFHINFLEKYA
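GPT2 10ng/uL, a-KG 250uM, L-Ala 2mM, HEPES pH7.5 + 0.0001% Tween; 30 min RT. Then Amplex mix (PO/HRP/ThPP), 30 min RT dark, fluorescence. AOA 50uM used as positive control.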
SNCA expr inhib: Primary qHTS assay for inhibitors of alpha-synuclein gene (SNCA) expression | HEK-293 SNCA-luciferase knock-in, luminescence, 24 h | AID 1671194, 2021 | 140,000 tested, 0.17% active | Potency, µM (top dose mostly 57.2 µM), for the others: top-dose activity change, negative = inhibition, most hits filed as inhibitors;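 note: potency is the fitted concentration of half-maximal effect; plate controls were DMSO cells for no effect and cell-free wells for full effect; nearly all actives have a fitted effect of over 45% in size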
Active calls of the source: *; ! = not confirmed by another sample; [ ] = dose if it differs, or a comment. An excerpt weighted towards active compounds, which were near 1.1% of everything screened. Unless noted, calls come from the whole dose curve; as a rule, active = well fitted curve in the direction sought with a large enough effect; inconclusive = small, poorly fitted or top-dose-only effect, or another doubt; inactive = no such curve, though single readings can be large; an effect the other way counts as inactive or inconclusive. Unless noted, % is set by controls: 0 for no effect and ±100 for the full control effect.

What do the screens show for `COc1ccccc1Nc1ccnc(N2CCCC2C(=O)NCCCc2ccccc2)n1` (stereo not given)?
IP6K1 inh: 29.3; SNCA viab count: -17.8%; GPT2 inhibitor: inactive; SNCA expr inhib: -7.8%

How did COc1ccc(-c2nn(-c3cc(C)ccc3C)c(OC(C)=O)c2-c2ccc(NC(C)=O)cc2)c(OC)c1 do in these assays?
IP6K1 inh: -8.0; SNCA viab count: 1.8%; GPT2 inhibitor: 2.82µM*; SNCA expr inhib: 7.0%

What do the screens show for `O=C(NCc1ccccc1)c1csc(Nc2ccncn2)n1`?
IP6K1 inh: -1.3; SNCA viab count: inconclusive; GPT2 inhibitor: -16.3%; SNCA expr inhib: 9.61µM*

Results for COc1ccc(CN2Cc3[nH]cnc3C[C@H]2c2nc(-c3ccc(C)cc3)no2)cc1 ?
IP6K1 inh: 0.7; SNCA viab count: -19.1%[87.6 µM]; GPT2 inhibitor: 4.1%[88.5 µM]; SNCA expr inhib: inconclusive

Results for c1ccc(-c2cnc(Nc3ccc(OCCN4CCCC4)cc3)s2)cc1 ?
IP6K1 inh: -5.1; SNCA viab count: -8.3%; GPT2 inhibitor: inconclusive

How did Cc1ccc(Nc2ccnc(N3CCC(C(=O)NC4CC4)CC3)n2)cc1 do in these assays?
IP6K1 inh: 5.3; SNCA viab count: -4.8%[12.5 µM]; GPT2 inhibitor: inactive; SNCA expr inhib: 32.7%[87.6 µM]

What do the screens show for `O=C(c1ncn[nH]1)N1C[C@@H](COCC2CC2)[C@H](c2ccccn2)C1`?
IP6K1 inh: 1.9; SNCA viab count: -24.1%; GPT2 inhibitor: inactive; SNCA expr inhib: 0.794µM*

What do the screens show for `Cn1nc(C(=O)N2CCC[C@H](n3c(=O)n(CC4CC4)c4cccnc43)C2)c2ccccc21`?
IP6K1 inh: -15.7; SNCA viab count: inconclusive; GPT2 inhibitor: inactive; SNCA expr inhib: inconclusive

What do the screens show for `COc1ccc(-c2cccc(C(=O)N3CCN(C(=O)c4cccnc4)CC3)c2)nn1`?
IP6K1 inh: -0.9

What do the screens show for `O=C1COc2ccc(-c3ccncc3)nc2CN1Cc1ccc(C(F)(F)F)cc1`?
IP6K1 inh: -8.7; SNCA viab count: 0.1%[87.6 µM]; GPT2 inhibitor: -9.5%[88.5 µM]; SNCA expr inhib: inconclusive

What do the screens show for `COc1cc(-n2cnc3cc(-c4ccc(Cl)cc4)sc3c2=O)ccc1OCCN1CCCC1`?
IP6K1 inh: 19.1; SNCA viab count: 11.9µM*; GPT2 inhibitor: inactive

How did Cc1ccc(/C=C/c2nc3ccccc3n2S(=O)(=O)c2cccc(Cl)c2)cc1 do in these assays?
IP6K1 inh: -51.3*; SNCA viab count: -12.9%; SNCA expr inhib: inconclusive

What do the screens show for `CCOc1ccc(NC(=O)c2c(NCc3cc(OC)c(OC)cc3OC)sc3c2CCCC3)cc1`?
IP6K1 inh: -30.5*; SNCA viab count: -5.4%; SNCA expr inhib: 2.4%

Results for COc1ccc(C2CC(c3ccccc3)=NN2c2ccc(S(N)(=O)=O)cc2)cc1 (stereo not given) ?
IP6K1 inh: 13.2; SNCA viab count: 4.8%; GPT2 inhibitor: -7.5%; SNCA expr inhib: 13.6µM*

How did COc1cc(C2c3c(oc4cc(C)c(C)cc4c3=O)C(=O)N2CCCN2CCOCC2)ccc1O (stereo not given) do in these assays?
IP6K1 inh: 37.0; SNCA viab count: -9.0%; SNCA expr inhib: 7.0%

What do the screens show for `CN(C)c1ccc(C(=O)N2CCc3cn(C)c4cccc(c34)C2)cc1`?
IP6K1 inh: 12.4; SNCA viab count: 0.7%; GPT2 inhibitor: -0.3%; SNCA expr inhib: -12.4%

What do the screens show for `CCN(CC)CCOc1ccc(Nc2ncc3cc(-c4c(Cl)cccc4Cl)c(=O)n(C)c3n2)cc1`?
SNCA viab count: inconclusive; GPT2 inhibitor: inconclusive; SNCA expr inhib: 3.04µM*

Results for CCC(CC)C(=O)NC[C@@H]1C=C(C)[C@H](Cc2nc3ccc(OC)cc3[nH]2)C[C@H]1C(C)C ?
IP6K1 inh: 4.5; SNCA viab count: 39.8µM*; GPT2 inhibitor: inactive; SNCA expr inhib: inconclusive

What do the screens show for `Cc1nn(-c2ccccc2[N+](=O)[O-])c(C)c1[C@@H]1C=C[C@@H](NCc2ccc(C(C)C)cc2)C1`?
IP6K1 inh: -12.3; SNCA viab count: 20µM*; GPT2 inhibitor: inactive; SNCA expr inhib: 1.5%[87.6 µM]

How did CS(=O)(=O)c1ncc(Cl)c(C(=O)N2CCN(c3cccc(Cl)c3)CC2)n1 do in these assays?
IP6K1 inh: -25.7*; SNCA viab count: inconclusive; SNCA expr inhib: inconclusive

Results for COc1cccc(-c2cc(C(=O)NCc3ccccc3Cl)c3cnn(C)c3n2)c1 ?
IP6K1 inh: 5.4

What do the screens show for `CNc1nc2c(s1)C(c1cccc(F)c1)CC(=O)N2` (stereo not given)?
IP6K1 inh: -67.2*; SNCA viab count: -11.7%; GPT2 inhibitor: inconclusive; SNCA expr inhib: inconclusive

How did CCCNC(=O)NC[C@@H]1C=C(C)[C@H](Cc2nc3ccc(OC)cc3[nH]2)C[C@H]1C(C)C do in these assays?
IP6K1 inh: -2.5; SNCA viab count: 28.2µM*; GPT2 inhibitor: -11.3%[88.5 µM]; SNCA expr inhib: inconclusive

Results for Cc1cc(C(=O)NCC2CC2)c2c(C3CCCNC3)noc2n1 (stereo not given) ?
IP6K1 inh: 4.6; SNCA viab count: -5.6%; GPT2 inhibitor: inactive; SNCA expr inhib: -19.3%

What do the screens show for `COCCCNC(=O)C1CCN(C(=O)c2ccc(-c3cccs3)cc2)CC1`?
IP6K1 inh: -9.6

What do the screens show for `CSc1cccc(NC(=O)Cn2c(-c3ccc(F)cc3)nc(C)c(CCO)c2=O)c1`?
IP6K1 inh: -11.2; SNCA viab count: -13.9%; GPT2 inhibitor: inactive; SNCA expr inhib: -1.1%

Results for CC[n+]1c(/C=C/C=C2/N(C)c3ccccc3C2(C)C)sc2ccccc21 ?
SNCA viab count: 10µM*; GPT2 inhibitor: inactive; SNCA expr inhib: inconclusive

Results for COc1cccc(-c2ccc(C(=O)N3CCC(N[S+](=O)([O-])c4cccs4)CC3)cc2)c1 ?
IP6K1 inh: 2.6; SNCA viab count: -12.1%[12.5 µM]; GPT2 inhibitor: inactive; SNCA expr inhib: 2.6%

Results for CC1=C(CO)CC(C(C)C2CCC3C4CC=C5CC(OC6OC(COC7OC(CO)C(O)C(O)C7O)C(O)C(O)C6O)CC(O)C5(C)C4CCC23C)OC1=O (stereo not given) ?
IP6K1 inh: -3.8; SNCA viab count: -23.4%[23.9 µM]; GPT2 inhibitor: inactive

What do the screens show for `COc1ccc(-c2cc3nc4c(c(=O)n3[nH]2)CN(C(=O)Cc2ccc(NC(C)=O)cc2)CC4)cc1`?
IP6K1 inh: 0.0; SNCA viab count: 4.6%; GPT2 inhibitor: inconclusive; SNCA expr inhib: 8.91µM*

What do the screens show for `COc1ccc(-c2cccc(C(=O)N3CCN(Cc4ccccc4)CC3)c2)nn1`?
IP6K1 inh: 12.6

How did CC(C)(C)OC(=O)NCCCNC(=O)[C@@H]1CCCN1c1ccnc2ccnn12 do in these assays?
IP6K1 inh: 6.7
